One molecule from PubChem BioAssay (NCATS) can be followed below.

Unmarked numbers belong to inactive results. Inconclusive results are not listed. The source made the active and inactive calls. Unless noted, calls follow the shape of the dose curve; as a rule, active = well fitted curve in the direction sought with a large enough effect; inconclusive = small, poorly fitted or top-dose-only effect, or another doubt; inactive = no such curve, though single readings can be large; an effect the other way counts as inactive or inconclusive.

Assay [1] in a line: Validation of Assay for Modulators of Lamin A Splicing (AID 1459; active = well fitted curve in the direction sought with a large enough effect in the signal ratio; the % refers to the signal ratio;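 also: cells exposed to compound for two days before reading; 0% is about no effect; ratio rise marks activators and ratio drop marks inhibitors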). The gist of the method: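 HeLa S3 lamin A-EGFP/DsRed2 stable clone, 600 cells/well, Opti-MEM 2% FBS; compounds by pin tool; 48 hrs, 37 °C/5% CO2; Acumen 488 nm scan, objects 10-100 um; GFP/RFP intensity ratio.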
Assay [2] concerns the target DNA repair nuclease/redox regulator APEX1 (Homo sapiens) (UniProt P27695). The assay is described as follows: qHTS Validation Assay for Inhibitors of the Human Apurinic/apyrimidinic Endonuclease 1 (APE1) (AID 1705;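 also: TAMRA fluorescence gain over two minutes as APE1 cuts a quenched THF abasic duplex; series mostly up to about 57 µM; % is scaled to controls: 0 for no effect and ±100 for the full control effect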). The gist of the method:
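qHTS, 1536-well. APE1 + cpd 15 min RT → 50 nM TAMRA/BHQ-2 THF-abasic dsDNA substrate → kinetic fluorescence, 3 reads/60 s; delta(read3−read1) = reaction progress. No-enzyme buffer = negative control.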

A short description of assay [3]: Counterscreen for APE1 Inhibitors: Fluorescent Dye Displacement Validation Assay (AID 1707).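 Also: plate controls were ThO with dsDNA and no compound for no effect and ThO without dsDNA for full effect.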 The gist of the method: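 Counterscreen flags promiscuous DNA binders: compounds displacing ThO from duplex DNA (abasic THF site, 50 nM) reduce 540 nm emission (480 nm excitation). ThO 250 nM final; Tris-HCl pH 7.5 with NaCl, MgCl2 and Tween-20.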
In assay [4] the target is Endonuclease 4 (Escherichia coli (strain K12)) (UniProt P0A6C1). The assay is described as follows: Counterscreen for APE1 Inhibitors: qHTS Validation Assay for Inhibitors of Endonuclease IV (AID 1708). Also: % is scaled to controls: 0 for no effect and ±100 for the full control effect. In outline: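 Incision of a double-stranded 50 nM TAMRA/BHQ-2 abasic substrate was followed kinetically (525/598 nm, reads every 60 s) after 15 min enzyme–compound preincubation with 2 nM EndoIV in pH 7.5 Tris buffer with MgCl2, DTT and Tween-20; concentration-response format.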

The nature of assay [5]: qHTS for differential inhibitors of proliferation of Plasmodium falciparum line GB4 (AID 1816).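 Also: potency is read from the fitted curve at half-maximal effect; parasite growth measured after 72 h incubation.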 Particulars: Potency: Plasmodium falciparum GB4 proliferation inhibition.
Assay [6] in a line: qHTS for differential inhibitors of proliferation of Plasmodium falciparum line W2 (AID 1883).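 Also: potency is read from the fitted curve at half-maximal effect; parasites grown with compound for 72 h before lysis and staining.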 Conditions: Potency: Plasmodium falciparum W2 proliferation inhibition.
Assay [7] can be described thus: qHTS for differential inhibitors of proliferation of Plasmodium falciparum line HB3 (AID 1886).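 Also: potency is read from the fitted curve at half-maximal effect; parasites grown with compound for 72 h before SYBR Green readout.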 Conditions: Potency: Plasmodium falciparum HB3 proliferation inhibition.
Assay [8] deals with Ferritin light chain (Equus caballus) (UniProt P02791). Description: qHTS Validation Assay for Identification of Novel General Anesthetics (AID 2323). Also: series mostly up to about 77 µM; % is scaled to controls: 0 for no effect and ±100 for the full control effect. The gist of the method: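 Fluorescence at 535 nm (excitation 380 nm) reported loss of 1-AMA binding to horse-spleen apoferritin (10 uM) in PBS with 50% saturated 1-aminoanthracene, after 10 min room-temperature incubation with compound; values from Hill fits of normalized response.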

In assay [9] the target is ATP-dependent DNA helicase Q1 (Homo sapiens) (UniProt P46063). Description: qHTS Validation Assay for Inhibitors of RecQ-Like Dna Helicase 1 (RECQ1) (AID 2353).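 Also: plate controls were DMSO vehicle for no effect and enzyme-free control for full effect.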 In outline:
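RECQ1T1 50 nM; forked duplex (20 bp + 30-nt ss tails) 200 nM, ATP 2 mM final; pH 8.0, 2 mM MgCl2, 2.5 ug/ml poly(dI-dC); 15 min compound preincubation; discontinuous kinetic read over 2 h at RT.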

Assay [10] is described as follows: Validation screen for small molecules that induce DNA re-replication in MCF 10A normal breast cells (AID 463097). Also: 0% is about no effect; nearly all actives have a fitted effect of over 60% in size. The gist of the method:
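Image-based qHTS: normal breast cells are incubated with compound for 48 hr, stained with Hoechst, and scanned for total nuclear fluorescence. Compounds raising the fraction of nuclei with elevated DNA content count as re-replication inducers.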

Assay [11] can be described thus: Quantitative high throughput screen for delayed death inhibitors of the malarial parasite plastid, 96 hour incubation (AID 488745).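 Also: luciferase-expressing P. falciparum in erythrocytes at 2% hematocrit and 0.1% parasitemia; series mostly up to about 29 µM; % is scaled to controls: 0 for no effect and ±100 for the full control effect; nearly all actives have a fitted effect of over 70% in size.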 The gist of the method:
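Readout is firefly luciferase luminescence from an integrated reporter in P. falciparum; lower signal marks inhibited growth. Cultures at 2% hematocrit and 0.1% parasitemia were treated with compound across two generations (96 h, 37 C, 5% CO2).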

The nature of assay [12]: Quantitative high throughput screen for delayed death inhibitors of the malarial parasite plastid, 48 hour incubation (AID 488752). Also: % is scaled to controls: 0 for no effect and ±100 for the full control effect; nearly all actives have a fitted effect of over 65% in size. The gist of the method: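 First, compound was pinned into RPMI 1640 medium containing 0.5% Albumax. Next, reporter-parasite-infected erythrocytes were added to 2% hematocrit and 0.1% parasitemia. After 48 h at 37 C under 5% CO2, luciferase detection reagent was added and luminescence read.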

The target in assay [13] is M-phase phosphoprotein 8 (Homo sapiens) (UniProt Q99549). Description: qHTS Validation Assay for Inhibitors for MPP8 Chromodomain Interactions with Methylated Histone Tails (AID 488949).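 Also: 50 nM MPP8 with 50 nM peptide preformed then compounds added for 30 min; AlphaScreen signal from MPP8 chromodomain bound to biotinylated H3K9me3 peptide; top concentration of the series differs between compounds; % is scaled to controls: 0 for no effect and ±100 for the full control effect; nearly all actives have a fitted effect of over 55% in size.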 In outline:
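50 nM MPP8 + 50 nM b-H3K9me3 peptide, PBS pH 7.4/0.01% Tween-20, 30 min RT; + cpd 30 min RT; + AlphaScreen donor/Ni-chelate acceptor beads 10 ug/mL final, 30 min dark; luminescence read.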

For assay [14], the target named is Transient receptor potential cation channel subfamily V member 1 (Homo sapiens) (UniProt Q8NER1). Description: HTS Assay for Compounds that Act as Enhancers of the Vanilloid Receptor 1 (AID 488979). Also: 0% is about no effect. The gist of the method:
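Calcium influx kinetics via Fluo-8 (480/520 nm) in TRPV1-expressing cells, 2000/well cultured overnight at 35.5C. Compound-alone read 3 min (agonist phase), followed by EC20 capsaicin challenge for 2 min (enhancer phase).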

The target in assay [15] is Thyrotropin receptor (Homo sapiens) (UniProt P16473). Description: qHTS Assay for Antagonists of the Thyroid Stimulating Hormone Receptor (AID 488980). Also: series mostly up to about 58 µM; 0% is about no effect. In outline:
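Readout is cAMP by HTRF competition between cellular cAMP and cAMP-d2 for a cryptate-labelled antibody. Antagonism was assessed in TSHR-transfected HEK293 cells stimulated with 4 nM TSH (EC80, final) in the presence of RO 20-1724.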

Assay [16] concerns the target Thyrotropin-releasing hormone receptor (Homo sapiens) (UniProt P34981). The assay is described as follows: qHTS for Small Molecule Agonists and Allosteric Enhancers of Human TRH Receptor: Validation Screen for Agonists (AID 493127;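 active = calcium activation more than 3 SD above the typical response in the agonist read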;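 also: intracellular calcium rise by fluo-8 fluorescence before TRH EC20 addition; 0% is about no effect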). Conditions: TRH receptor agonist cell assay; at 2 µM; stronger effect = higher value. The gist of the method:
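Compounds are added by online pintool to dye-loaded TRHR cells while fluorescence is recorded every second. A rise in calcium signal during the agonist read marks activation; a later 10 nM TRH addition (EC20) serves the separate enhancer mode.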

Assay [17] has as its target Galactokinase (Homo sapiens) (UniProt P51570). The assay is described as follows: qHTS Validation Assay for Inhibitors of Human Galactokinase (GALK) (AID 493189). Also: 0% is about no effect. The gist of the method:
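5 nM GALK / 100 uM galactose / 35 uM ATP, 20 mM HEPES pH8.0, 5 mM MgCl2, 60 mM NaCl, 1 mM DTT, 0.01% BSA (final). RT 1 h; Kinase-Glo Plus luminescence.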

Assay [18] can be described thus: Validation screen for small molecules that induce DNA re-replication in SW480 colon adenocarcinoma cells (AID 504364). Also: 0% is about no effect. In outline: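 Image-based qHTS: compounds were incubated with SW480 cells for 48 hr, nuclei stained with Hoechst, and per-nucleus fluorescence intensity scanned to flag cells with excess DNA content.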

Chain of M-phase phosphoprotein 8 (Homo sapiens) (Q99549 whole entry, looked up): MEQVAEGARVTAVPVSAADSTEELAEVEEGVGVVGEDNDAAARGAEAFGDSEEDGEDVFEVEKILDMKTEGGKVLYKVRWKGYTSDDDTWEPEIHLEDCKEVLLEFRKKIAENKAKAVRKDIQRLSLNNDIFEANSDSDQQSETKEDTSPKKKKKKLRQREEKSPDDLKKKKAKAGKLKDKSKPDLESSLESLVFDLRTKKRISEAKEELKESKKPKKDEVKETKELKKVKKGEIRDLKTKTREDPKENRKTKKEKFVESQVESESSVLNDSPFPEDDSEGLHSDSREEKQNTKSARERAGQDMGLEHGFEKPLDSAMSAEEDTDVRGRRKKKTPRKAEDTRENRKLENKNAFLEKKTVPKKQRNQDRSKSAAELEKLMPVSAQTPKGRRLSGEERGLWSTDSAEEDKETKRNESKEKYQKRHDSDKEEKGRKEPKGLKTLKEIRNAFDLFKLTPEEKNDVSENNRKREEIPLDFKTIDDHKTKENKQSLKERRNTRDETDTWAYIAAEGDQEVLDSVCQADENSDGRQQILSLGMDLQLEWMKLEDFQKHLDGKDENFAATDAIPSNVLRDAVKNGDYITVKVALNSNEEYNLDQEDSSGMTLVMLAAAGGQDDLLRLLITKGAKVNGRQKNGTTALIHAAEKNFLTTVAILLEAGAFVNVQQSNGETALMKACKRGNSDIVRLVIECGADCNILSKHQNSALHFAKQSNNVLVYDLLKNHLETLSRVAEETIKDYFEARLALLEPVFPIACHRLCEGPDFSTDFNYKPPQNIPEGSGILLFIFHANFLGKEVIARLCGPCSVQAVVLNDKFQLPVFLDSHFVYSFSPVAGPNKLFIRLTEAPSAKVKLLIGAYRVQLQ
Chain of Thyrotropin receptor (Homo sapiens) (P16473 whole entry, looked up): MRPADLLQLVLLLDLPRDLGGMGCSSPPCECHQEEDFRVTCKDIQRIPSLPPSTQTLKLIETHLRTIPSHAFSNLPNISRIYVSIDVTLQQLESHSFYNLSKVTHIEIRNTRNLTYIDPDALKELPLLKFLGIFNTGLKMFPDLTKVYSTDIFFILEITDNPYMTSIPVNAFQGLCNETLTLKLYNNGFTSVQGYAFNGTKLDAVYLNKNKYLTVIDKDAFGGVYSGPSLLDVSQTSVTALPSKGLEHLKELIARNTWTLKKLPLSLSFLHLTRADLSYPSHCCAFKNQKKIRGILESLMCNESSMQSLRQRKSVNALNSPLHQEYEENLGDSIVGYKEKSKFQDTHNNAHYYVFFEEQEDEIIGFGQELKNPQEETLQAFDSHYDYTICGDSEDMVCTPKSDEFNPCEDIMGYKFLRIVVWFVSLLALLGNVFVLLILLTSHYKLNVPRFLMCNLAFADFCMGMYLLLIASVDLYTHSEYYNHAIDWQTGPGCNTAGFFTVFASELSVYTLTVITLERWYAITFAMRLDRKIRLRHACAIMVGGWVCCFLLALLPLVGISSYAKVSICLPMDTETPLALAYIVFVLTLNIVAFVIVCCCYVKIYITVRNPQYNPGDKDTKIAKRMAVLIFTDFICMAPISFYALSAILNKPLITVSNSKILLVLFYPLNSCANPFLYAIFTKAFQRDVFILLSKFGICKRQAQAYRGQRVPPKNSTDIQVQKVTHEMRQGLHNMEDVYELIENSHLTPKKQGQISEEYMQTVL
Chain of DNA repair nuclease/redox regulator APEX1 (Homo sapiens) (P27695 whole entry, looked up): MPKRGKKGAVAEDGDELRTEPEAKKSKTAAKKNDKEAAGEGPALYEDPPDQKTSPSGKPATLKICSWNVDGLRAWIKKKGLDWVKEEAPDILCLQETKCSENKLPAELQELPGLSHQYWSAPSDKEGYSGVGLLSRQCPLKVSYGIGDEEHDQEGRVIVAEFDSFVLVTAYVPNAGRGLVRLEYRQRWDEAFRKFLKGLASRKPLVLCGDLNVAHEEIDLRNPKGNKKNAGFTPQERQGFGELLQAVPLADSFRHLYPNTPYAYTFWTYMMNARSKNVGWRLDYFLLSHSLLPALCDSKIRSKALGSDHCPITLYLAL
Chain of Galactokinase (Homo sapiens) (P51570 whole entry, looked up): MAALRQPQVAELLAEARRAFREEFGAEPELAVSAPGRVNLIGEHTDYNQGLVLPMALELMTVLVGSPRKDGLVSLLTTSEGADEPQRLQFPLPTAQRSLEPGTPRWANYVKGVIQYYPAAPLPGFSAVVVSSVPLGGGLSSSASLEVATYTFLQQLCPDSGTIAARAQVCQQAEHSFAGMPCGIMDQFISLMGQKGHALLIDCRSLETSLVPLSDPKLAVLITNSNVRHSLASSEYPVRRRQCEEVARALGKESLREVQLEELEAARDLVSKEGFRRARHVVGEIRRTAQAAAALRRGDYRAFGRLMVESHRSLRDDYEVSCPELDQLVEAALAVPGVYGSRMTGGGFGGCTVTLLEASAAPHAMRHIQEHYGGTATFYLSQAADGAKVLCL
Chain of Thyrotropin-releasing hormone receptor (Homo sapiens) (P34981 whole entry, looked up): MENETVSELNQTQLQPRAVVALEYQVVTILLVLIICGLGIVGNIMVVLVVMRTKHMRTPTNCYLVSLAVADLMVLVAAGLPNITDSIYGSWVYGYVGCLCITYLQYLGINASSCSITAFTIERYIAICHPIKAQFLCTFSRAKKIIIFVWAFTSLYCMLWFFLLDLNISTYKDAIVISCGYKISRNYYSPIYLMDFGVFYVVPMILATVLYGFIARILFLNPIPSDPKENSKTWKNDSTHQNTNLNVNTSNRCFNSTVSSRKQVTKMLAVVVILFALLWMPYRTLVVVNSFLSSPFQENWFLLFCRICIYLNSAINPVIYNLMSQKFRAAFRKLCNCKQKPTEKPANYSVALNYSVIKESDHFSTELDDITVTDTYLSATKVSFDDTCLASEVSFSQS
Chain of ATP-dependent DNA helicase Q1 (Homo sapiens) (P46063 whole entry, looked up): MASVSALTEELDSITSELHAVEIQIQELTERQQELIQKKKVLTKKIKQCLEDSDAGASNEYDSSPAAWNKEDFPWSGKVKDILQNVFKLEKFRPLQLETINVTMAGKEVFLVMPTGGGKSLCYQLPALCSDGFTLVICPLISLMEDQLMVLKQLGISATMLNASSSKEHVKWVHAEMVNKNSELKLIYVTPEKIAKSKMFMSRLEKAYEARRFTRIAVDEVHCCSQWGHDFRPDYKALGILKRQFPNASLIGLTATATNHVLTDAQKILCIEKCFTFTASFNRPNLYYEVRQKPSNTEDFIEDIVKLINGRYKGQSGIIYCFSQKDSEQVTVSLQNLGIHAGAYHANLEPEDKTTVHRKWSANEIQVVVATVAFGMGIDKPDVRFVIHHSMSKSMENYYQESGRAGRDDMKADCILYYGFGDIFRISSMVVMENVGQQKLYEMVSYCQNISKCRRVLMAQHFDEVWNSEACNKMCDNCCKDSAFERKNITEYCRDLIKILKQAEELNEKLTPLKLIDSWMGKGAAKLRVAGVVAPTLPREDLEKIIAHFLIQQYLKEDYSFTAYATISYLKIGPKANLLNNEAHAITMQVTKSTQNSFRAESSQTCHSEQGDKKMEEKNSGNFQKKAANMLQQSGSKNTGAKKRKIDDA
Chain of Ferritin light chain (Equus caballus) (P02791 2-175 limits assumed): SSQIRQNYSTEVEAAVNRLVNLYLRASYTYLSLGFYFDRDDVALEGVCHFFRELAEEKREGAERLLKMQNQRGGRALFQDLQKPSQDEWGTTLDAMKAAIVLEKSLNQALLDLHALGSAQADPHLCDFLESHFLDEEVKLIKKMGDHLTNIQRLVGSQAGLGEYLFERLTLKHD
Chain of Transient receptor potential cation channel subfamily V member 1 (Homo sapiens) (Q8NER1 whole entry, looked up): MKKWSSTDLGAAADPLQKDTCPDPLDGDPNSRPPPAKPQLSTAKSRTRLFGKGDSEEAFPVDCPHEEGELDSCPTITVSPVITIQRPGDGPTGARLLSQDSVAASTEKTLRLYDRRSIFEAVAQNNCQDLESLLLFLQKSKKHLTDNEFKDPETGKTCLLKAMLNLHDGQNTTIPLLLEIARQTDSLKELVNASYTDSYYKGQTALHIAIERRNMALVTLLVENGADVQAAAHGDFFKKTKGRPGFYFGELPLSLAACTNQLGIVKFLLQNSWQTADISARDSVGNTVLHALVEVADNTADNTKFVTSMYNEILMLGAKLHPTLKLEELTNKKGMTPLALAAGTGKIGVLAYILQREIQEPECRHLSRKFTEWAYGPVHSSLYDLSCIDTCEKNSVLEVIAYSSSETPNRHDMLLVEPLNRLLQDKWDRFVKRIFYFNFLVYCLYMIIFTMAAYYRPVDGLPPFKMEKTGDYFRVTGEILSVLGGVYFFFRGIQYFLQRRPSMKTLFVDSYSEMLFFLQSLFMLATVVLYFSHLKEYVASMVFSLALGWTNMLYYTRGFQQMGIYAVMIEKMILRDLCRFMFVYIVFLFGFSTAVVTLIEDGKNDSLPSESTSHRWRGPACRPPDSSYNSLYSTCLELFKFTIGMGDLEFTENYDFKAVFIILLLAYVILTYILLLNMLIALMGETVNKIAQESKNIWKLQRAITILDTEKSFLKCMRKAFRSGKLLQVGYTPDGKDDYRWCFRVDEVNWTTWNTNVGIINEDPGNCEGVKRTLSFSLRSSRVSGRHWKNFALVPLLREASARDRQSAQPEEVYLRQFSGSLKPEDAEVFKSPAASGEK

As to `Nc1ncnc2c1nc(Sc1ccc(Cl)cc1)n2[C@H]1O[C@@H]2COP(=O)(O)O[C@H]2[C@@H]1O`, the result in assay [1], in [4], in [8], in assay [10], in assay [14] and in assay [15] was inactive. Further, the molecule was called inactive in assay [17] and in [18]. The Potency result in [2], in assay [3], in [9], in assay [11], in assay [12] and in assay [13] was “inactive” throughout. In addition, the figures for the Potency in assay [5], in [6] and in assay [7] were 7.94 µM (active), 10 µM (active) and 10 µM (active), respectively. Also, the activation in assay [16] is 1.31%.
